# Measured values as given in PubChem BioAssay AID1839 (Johns Hopkins Ion Channel Center, 2009).
# Hit rate of the full screen: of about 2,400 compounds, about 220 (9.2%) were called active. Many of the other results were omitted from the sample, so actives are more common in it than they were. Values without a mark were called inactive.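 How the source made its calls: active means signal change above the mean of dofetilide-free buffer controls plus 3 SD, so a positive margin; inactive means the rest.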
# Assay: thallium signal changes without hERG – cell-based, CHO-K1 parental line, FluxOR thallium flux, counter-screen for hERG block protection project, confirmation (AID 1839);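 further: compounds applied alone with no dofetilide to cells lacking hERG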
# Settings: CHO-K1 parental cells, FluxOR thallium flux fluorescence; at 10 µM
row,SMILES,"signal change vs control minus 3*SD hit threshold (margin above threshold, higher = more increase)"
1,O=C(NC(=S)Nc1cccc([N+](=O)[O-])c1)c1ccco1,-40.6%
2,O=C(NC(=S)NCc1ccccc1)c1cccs1,-11.1%
3,CCCN(CC1CC1)C(=S)Nc1ccccc1F,-25.8%
4,Cc1ccc2[nH]c3c(c2c1)CNCC3,-32%
5,CC(C)Oc1c(Cl)cc(CNC(C)(C)CO)cc1Cl,-26.9%
6,Cc1ccc(C(=O)Sc2cccccc2=O)cc1,-20.3%
7,S=c1[nH]c2ccccc2c2ccccc12,-25%
8,CCOc1ccc(C(C)NC(=S)NC2CCCCC2)cc1 (configuration not stated),-15.5%
9,CCc1ccc(/C=C/C(=O)C2C(=O)c3ccccc3C2=O)cc1,15.2% (active)
10,COc1cc(/C=C2/SC(=S)N(CC(=O)O)C2=O)ccc1OCC(=O)Nc1ccc(C)c(C)c1,-34.3%
11,CCCCC(=O)Nc1ccc(NCc2ccc(C)s2)cc1,-5.7%
12,CC(C)OC(=O)c1c(NS(=O)(=O)c2ccccc2)sc2c1CCCC2,-18.4%
13,CC(=O)c1c(NC(=O)c2ccccc2)[nH]c(-c2ccccc2)nc1=S,-26.3%
14,CCCCC1(O)CC(C(F)(F)F)=NN1C(=O)COc1ccccc1 (configuration not stated),-36.4%
15,COc1ccc(C2N=C(c3ccccc3)C(C)(C)N2O)cc1 (configuration not stated),-23.4%
16,CC(C)NC(=S)N/N=C/c1ccc(C(C)(C)C)cc1,-20.4%
17,CCC(C)(C)NC(=O)c1ccc(Sc2nncn2C)c([N+](=O)[O-])c1,-27.2%
18,S=c1[nH]cnc2scc(-c3ccc(Br)cc3)c12,-22%
19,O=C(N/N=C/C(Cl)=C/c1ccc([N+](=O)[O-])cc1)C(=O)Nc1ccc(C(=O)O)cc1,-32.7%
20,Cc1ccc(NC(=S)c2nc3ccccc3s2)cc1,-24.9%
21,CC(=O)N1c2ccc(N=Cc3cc(Br)cc(Br)c3O)cc2CC1C (configuration not stated),1.6% (active)
22,COc1cccc(C(=O)NNC(=O)C(=O)Nc2ccc(OC)cc2OC)c1,-6.2%
23,Cc1cc(=S)nc(-c2ccccn2)[nH]1,-18.7%
24,O=C1N2CCSC2=NC1(NS(=O)(=O)c1ccccc1)C(F)(F)F (configuration not stated),-19%
25,Cc1cc(Cl)ccc1OC(C)C(=O)NCCc1ccc2c(c1)OCCO2 (configuration not stated),-37.2%
26,CCCOC(=S)NC(=O)c1sc2ccccc2c1Cl,-4%

row,SMILES,"signal change vs control minus 3*SD hit threshold (margin above threshold, higher = more increase)"
1,Oc1c(Br)cc(Br)cc1C=Nc1ccc2[nH]ncc2c1,11% (active)
2,Cc1ccc(-c2nc3c(Cl)cc(Cl)cc3c(=O)n2O)cc1,65.6% (active)
3,C=CCN(CC=C)C(=S)NC(=O)/C=C/c1ccc(OC)cc1,-19.8%
4,Cc1cc(S(=O)(=O)Nc2ccc(C(=O)N3CCN(C(=O)c4ccco4)CC3)cc2)ccc1F,-12.4%
5,COC(=O)c1sc(NC(=S)NC(=O)c2ccc(C)cc2)nc1C,-19.1%
6,CC(NC(=O)c1ccncc1)C(C)(C)C (configuration not stated),-25.4%
7,CCOc1ccc(C(=O)NC(=S)N(Cc2ccccc2)Cc2ccccc2)cc1,-15.4%
8,CC(C)(C)c1ccc(C(=O)NC(=S)N2CCCC2)cc1,-17.2%
9,C=CCNC(=O)c1onc(CSc2ccc(OC)cc2)c1C(=O)O,-35.4%
10,CCN(CC)C(=S)NC(=O)c1ccc(F)cc1,-15.9%
11,O=C(NC(=S)NCc1ccc(-c2nc3ccccc3s2)cc1)c1ccco1,-21.2%
12,Cc1cc(=O)[nH]c(SCC(=O)NC2CCCCC2)n1,-27%
13,CN(C)/C=C/C(=O)c1ccc(Cl)cc1Cl,-23.8%
14,CCOC(=O)c1sc(NN=C(C(=O)OC)C(=O)OC)c(C(=O)OCC)c1C,-7.4%
15,COc1ccc(-c2csc(NC(=S)NC(=O)c3ccco3)n2)cc1,-14%
16,CC(C)c1ccc(/C=N/n2c(COc3ccccc3)n[nH]c2=S)cc1,-21.3%
17,Cc1[nH]c(-c2ccccn2)nc(=S)c1Cl,18.1% (active)
18,CCc1ccc(OCC(=O)Nc2ncn[nH]2)cc1,-35.2%
19,Cc1ccc(OCC(=O)NC(=S)Nc2ccc(Br)cn2)cc1C,-27.8%
20,COc1ccc(-c2nc(=S)c3ccc4ccccc4c3[nH]2)cc1,32.2% (active)
21,O=C(NC(=S)Nc1cccc(Cl)c1N1CCCCC1)c1ccco1,-27.7%
22,COc1ccc(C(=O)CC(=O)C(=O)Nc2ccc(C)c(Cl)c2)cc1,-23%
23,Cc1ccccc1C(=O)NNC(=O)c1cccc([N+](=O)[O-])c1,-30%
24,O=C(NC(=S)Nc1cc(C(F)(F)F)ccc1Cl)c1ccccc1,-22.9%
25,COc1cc(C2NC(=O)NC(O)(C(F)(F)F)C2C(C)=O)cc(OC)c1OC (configuration not stated),-34.1%
26,Cc1cc(NC(=O)CCCn2cnc([N+](=O)[O-])n2)no1,-28.2%

row,SMILES,"signal change vs control minus 3*SD hit threshold (margin above threshold, higher = more increase)"
1,O=C(NNC(=O)c1ccc(Cl)cc1Cl)c1cnccn1,-29%
2,S=c1[nH]c2ccc(Cl)cc2s1,36.9% (active)
3,O=C(COc1cccc(-n2cnnn2)c1)Nc1ccc([N+](=O)[O-])cc1,-25.2%
4,Cc1ccc(NC(=O)CN2C(=O)S/C(=C\c3ccc(-c4cccc(C(=O)O)c4C)o3)C2=O)cc1,-30.6%
5,O=C(NC(=S)Nc1ccccc1F)c1ccc(Br)o1,23% (active)
6,Cc1ccc(NC(=O)C(=O)NNC(=O)c2cccs2)cc1,27.4% (active)
7,CC1Cc2cc(S(=O)(=O)NCc3ccccc3)ccc2N1C(=O)C1CCC1 (configuration not stated),-33.7%
8,COc1ccc(NC(=O)C(=O)NNC(=O)c2cccs2)c(OC)c1,-7.2%
9,COc1cccc(CCNS(=O)(=O)CCNC(=O)c2cccc(OC)c2)c1,-25.6%
10,O=C(NC(=S)Nc1ccccc1Cl)c1csnn1,39.6% (active)
11,CCc1ccc(NC(=O)C(=O)NNC(=O)c2ccc(OC)cc2)cc1,21.6% (active)
12,CCC1CCc2c(sc(NC(=O)C3CC=CCC3C(=O)O)c2C#N)C1 (configuration not stated),-5.5%
13,O=c1c2cc(Cl)ccc2[nH]c(=S)n1Cc1cccs1,-21.6%
14,Cc1ccccc1NC(=O)CN1C(=O)S/C(=C\c2ccc(-c3cccc(C(=O)O)c3C)o2)C1=O,-33.5%
15,CCOC(=O)Cc1csc(NC(=S)NC(=O)c2ccc(Cl)cc2)n1,-26.4%
16,Cc1ccc(-c2csc3nc[nH]c(=S)c23)cc1,-1.7%
17,CCOc1ccc(NC(=S)NC(=O)c2ccco2)cc1,-15.7%
18,Cc1ccc(-c2onc3ccc(Cl)cc23)cc1,-25.3%
19,CCN(CC)C(=O)CN1C(=O)c2cccc3cccc(c23)C1=O,-21.1%
20,CCOC(=O)c1sc2nc(C)[nH]c(=S)c2c1C,-9.2%
21,C=CCN(CC=C)C(=S)NC(=O)c1ccc([N+](=O)[O-])cc1,-16.4%
22,COC(=O)C1=NN(C(=O)c2cccc(Br)c2)C(O)(c2ccc(Cl)cc2)C1 (configuration not stated),64.5% (active)
23,O=C(NC(=S)N1CCCC(C(F)(F)F)C1)c1ccc(F)cc1 (configuration not stated),4.7% (active)
24,CC(=O)Nc1ccccc1C(=O)C(=O)Nc1ccccc1,-32.8%
25,Cn1c(O)c(N=Nc2nc(-c3ccccc3)cs2)c2ccccc21,31.7% (active)
26,CCc1ccc(C(C)NC(=O)C2CCCC2)cc1 (configuration not stated),-18.1%

row,SMILES,"signal change vs control minus 3*SD hit threshold (margin above threshold, higher = more increase)"
1,Nc1nc(O)c(N=Nc2ccc(S(N)(=O)=O)cc2)c(=O)[nH]1,-32%
2,N#Cc1cccc(NC(=O)c2nc(-c3ccccc3)n(-c3ccccc3)n2)c1,-41.8%
3,CCOC(=O)N1CCN(C(=O)c2ccc(Cl)c(S(=O)(=O)Nc3ccccc3)c2)CC1,-11.6%
4,CC[C@@H](C(=O)[C@@H](C)[C@@H](O)[C@H](C)CCc1ccc(C)c(O)c1C(=O)O)[C@H]1O[C@](CC)([C@H]2CC[C@](O)(CC)[C@H](C)O2)C[C@@H]1C,58.8% (active)
5,S=C(Nc1ccccc1)Nc1nc2ccccc2n1CCOc1ccccc1,-30.2%
6,O=C(Cn1nnc(-c2cccc(C(F)(F)F)c2)n1)N1CCCCCC1,-29.6%
7,CCn1c(O)c(N=NC(=O)CNC(=O)c2ccccc2F)c2ccccc21,-28.7%
8,CCOCCCn1c(=S)[nH]c2cc(C(=O)NCCOC)ccc2c1=O,-21.5%
9,O=C(NC(=S)N(CCO)Cc1ccccc1)c1cc(Br)ccc1Cl,-12.2%
10,CCOC(=O)c1c(O)c2ccccc2n(C)c1=O,-25%
11,Cc1cccc(NC(=S)N/N=C2\CC(C)(C)Oc3ccc(O)cc32)c1,-19.7%
12,CC(C)(C)NC(=O)C(=O)NNC(=O)COc1ccc(Br)cc1,6.9% (active)
13,COc1cc(OC)cc(C(=O)NNC(=O)C(=O)Nc2cc(OC)c(Cl)cc2OC)c1,23.8% (active)
14,COc1ccc(OC)c(NC(=S)NC(=O)c2ccc(Br)o2)c1,-21.4%
15,Cc1ccc(OCC(=O)NC(=S)Nc2ccc(Br)cn2)cc1,-4.8%
16,Cc1cccc(C(=O)NNC(=S)NC(=O)c2ccccc2)c1,-45%
17,CCc1cc2c(=O)n(CCC(C)C)c(=S)[nH]c2s1,26.1% (active)
18,Cc1c(C#N)c(O)[nH]c(=O)c1N=Nc1ccc(Br)cc1C(=O)O,-28.4%
19,CCc1ccc(/C=C/C(=O)c2cc(Br)ccc(=O)c2O)cc1,-23.5%
20,C/C(=C\C(=O)c1ccccc1)NNC(=O)c1ccc(Cl)cc1,-4.7%
21,CCOC(=O)c1c(NC(=O)/C=C/c2ccco2)sc(C)c1C,-32.2%
22,COc1ccccc1-n1c(CCC(=O)O)ccc1-c1ccccc1,-17.9%
23,Cc1cccc(-n2cc(-c3ccccc3)[nH]c2=S)c1,-28%
24,CCc1ccc(NC(=O)C(=O)NNC(=O)c2cccc(OC)c2)cc1,41.3% (active)
